# Reference: PubChem BioAssay (Tox21)
# Where “and” joins values, the source holds several entries; their conditions need not be identical. Identical values can stand only once. Results filed as inconclusive are left out. Entries that show only a call come without a potency. Some structures have more than one record in an assay (separate samples or runs), and their calls can disagree. Calls of active or inactive are those of the source. Unless noted, the call rests on the fitted dose curve; in most records, active means well fitted curve in the direction sought with a large enough effect in the repeat runs; inconclusive means weak or mixed curves; inactive means no such curve, though single readings can be large; an effect the other way counts as inactive or inconclusive.
# How the values were obtained:
# [1] = qHTS assay to identify small molecule agonists of the hypoxia (HIF-1) signaling pathway (AID 1224846; active means well fitted activation curve with a large enough effect in the signal ratio in the repeat runs, not every such curve was filed as active; the % refers to the signal ratio)
# In short: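 HRE-bla ME-180 cells (beta-lactamase reporter under hypoxia response element) were plated at 2,000 cells/well in medium with 0.5% dialyzed FBS, rested 5 hrs, then given compounds in DMSO for 17 hrs at 37C, 5% CO2. Reporter induction was read with CCF4-AM FRET substrate.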
# [2] = qHTS RealTime-Glo MT Cell Viability Assay in HepG2 cells - 24 hour (AID 1224867); further: nearly all actives have a fitted effect of over 50% in size; further: potency means the concentration at half of the fitted maximal effect
# In short: (§1)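 Viability was tracked continuously by NanoLuc luminescence from prosubstrate reduced by living HepG2 cells, at successive time points over 40 h of compound exposure. Cells with reagent were preincubated 5 h at 37 °C before compound addition.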
# [3] = qHTS RealTime-Glo MT Cell Viability Assay in HEK293 cells - 32 hour (AID 1224868); further: nearly all actives have a fitted effect of over 50% in size; further: potency means the concentration at half of the fitted maximal effect
# In short: (§2)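 Viability tracked continuously by luminescence as live cells reduce a prosubstrate for NanoLuc; HEK293 cells preincubated 5 h, compound-treated at 37 C, and read at 0, 8, 16, 24, 32 and 40 h.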
# [4] = qHTS RealTime-Glo MT Cell Viability Assay in HepG2 cells - 40 hour (AID 1224870); further: nearly all actives have a fitted effect of over 50% in size; further: potency means the concentration at half of the fitted maximal effect
# In short: (§3)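 HepG2 cells (600/well) mixed with RealTime-Glo MT reagent, settled 5 h at 37 C/5% CO2 before compound addition. Nonlytic NanoLuc luminescence from viable-cell prosubstrate reduction read repeatedly during 40 h treatment at 37 C.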
# [5] = A CellTox Green Cytotoxicity Assay to monitor cytotoxicity in HEK293 cells - 40 hour (AID 1224871); further: nearly all actives have a fitted effect of over 45% in size; further: potency means the concentration at half of the fitted maximal effect
# In short: (§4)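 HEK293 cells premixed with CellTox Green dye were seeded at 600 cells/well and left 5 h at 37 C/5% CO2 before pin transfer of 23 nL compound in DMSO. Fluorescence from dye bound to dead-cell DNA was read during 40 h treatment.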
# [6] = qHTS RealTime-Glo MT Cell Viability Assay in HEK293 cells - 16 hour (AID 1224872); further: nearly all actives have a fitted effect of over 50% in size; further: potency means the concentration at half of the fitted maximal effect
# In short: as §2
# [7] = qHTS RealTime-Glo MT Cell Viability Assay in HepG2 cells - 8 hour (AID 1224873); further: nearly all actives have a fitted effect of over 55% in size; further: potency means the concentration at half of the fitted maximal effect
# In short: as §3
# [8] = qHTS RealTime-Glo MT Cell Viability Assay in HEK293 cells - 40 hour (AID 1224874); conditions: RealTime-Glo luminescence; max response: stronger effect = lower value; further: nearly all actives have a fitted effect of over 50% in size; further: potency means the concentration at half of the fitted maximal effect
# In short: (§5)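 HEK293 cells mixed with RealTime-Glo reagents (NanoLuc plus cell-permeant prosubstrate) at 600 cells/well, preincubated 5 h at 37 C/5% CO2, then given 23 nL compound in DMSO. Nonlytic luminescence from viable cells was read at 0, 8, 16, 24, 32 and 40 h.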
# [9] = A CellTox Green Cytotoxicity Assay to monitor cytotoxicity in HEK293 cells - 24 hour (AID 1224875); further: nearly all actives have a fitted effect of over 45% in size; further: potency means the concentration at half of the fitted maximal effect
# In short: as §4
# [10] = qHTS RealTime-Glo MT Cell Viability Assay in HepG2 cells - 32 hour (AID 1224877); further: nearly all actives have a fitted effect of over 55% in size; further: potency means the concentration at half of the fitted maximal effect
# In short: as §1
# [11] = A CellTox Green Cytotoxicity Assay to monitor cytotoxicity in HepG2 cells - 24 hour (AID 1224878); further: nearly all actives have a fitted effect of over 45% in size; further: potency means the concentration at half of the fitted maximal effect
# In short: (§6)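 HepG2 cells were seeded together with the CellTox Green dye at 600 cells/well, left 5 h at 37 C/5% CO2, then given compounds in DMSO. Fluorescence from dye bound to dead-cell DNA was read repeatedly over 40 h of treatment at 37 C.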
# [12] = A CellTox Green Cytotoxicity Assay to monitor cytotoxicity in HepG2 cells - 40 hour (AID 1224879); further: nearly all actives have a fitted effect of over 40% in size; further: potency means the concentration at half of the fitted maximal effect
# In short: as §6
# [13] = qHTS RealTime-Glo MT Cell Viability Assay in HEK293 cells - 0 hour (AID 1224880); further: top concentration of the series differs between compounds; nearly all actives have a fitted effect of over 45% in size
# In short: as §5
# [14] = A CellTox Green Cytotoxicity Assay to monitor cytotoxicity in HepG2 cells - 0 hour (AID 1224882); further: nearly all actives have a fitted effect of over 35% in size
# In short: as §6
# [15] = A CellTox Green Cytotoxicity Assay to monitor cytotoxicity in HEK293 cells - 0 hour (AID 1224869); further: nearly all actives have a fitted effect of over 50% in size
# In short: as §4
# [16] = A CellTox Green Cytotoxicity Assay to monitor cytotoxicity in HEK293 cells - 32 hour (AID 1224881); further: nearly all actives have a fitted effect of over 40% in size; further: potency means the concentration at half of the fitted maximal effect
# In short: as §4
# [17] = qHTS assay to identify small molecule agonists of H2AX - cell viability counter screen (AID 1224847; calls by dose curve; further: nearly all actives have a fitted effect of over 30% in size; further: potency means the concentration at half of the fitted maximal effect)
# In short: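 CHO-K1 cells plated overnight at 37C, then exposed 3 h at 37C to compounds at 15 concentrations (0.76% DMSO final). Viability by CellTiter-Glo luminescence after 30 min at room temperature.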
# [18] = qHTS assay to identify small molecule agonists of the estrogen related receptor (ERR) signaling pathway from Tox21 library (AID 1224849; calls by dose curve; further: nearly all actives have a fitted effect of over 15% in size); conditions: ERR reporter cell line, ONE-Glo luciferase, 18 h; at 92.4 µM (top of the series) unless noted
# In short: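 ERR reporter cell line (NTP) seeded, rested 6 h at 37 C/5% CO2, then pinned with Tox21 compounds in DMSO. After 18 h at 37 C, ONE-Glo luciferase luminescence was read following 30 min at room temperature.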
# [19] = A CellTox Green Cytotoxicity Assay to monitor cytotoxicity in HepG2 cells - 16 hour (AID 1224876); further: nearly all actives have a fitted effect of over 45% in size; further: potency means the concentration at half of the fitted maximal effect
# In short: as §6
# [20] = qHTS assay to identify small molecule antagonists of the estrogen related receptor (ERR) signaling pathway from Tox21 library (AID 1224848); further: nearly all actives have a fitted effect of over 50% in size; further: potency means the concentration at half of the fitted maximal effect
# In short: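 ERR reporter cell line (from NTP) seeded 2,000 cells/well, rested 6 h at 37 C/5% CO2, then pin-dosed with compounds in DMSO. After 18 h at 37 C, ONE-Glo added; luminescence read after 30 min at room temperature.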
smiles,measurement,setting,value
Cc1cn[nH]c1,outcome,[1],inactive
same,Potency,[2],inactive
same,Potency,[3],inactive
same,Potency,[4],inactive
same,Potency,[5],inactive
same,Potency,[6],inactive
same,Potency,[7],inactive
same,max response,[8],7.93% (inactive)
same,Potency,[9],inactive
same,Potency,[10],inactive
same,Potency,[11],inactive
same,Potency,[12],inactive
same,Potency,[13],inactive
same,Potency,[14],inactive
CCOC(=O)COc1ccc(C)cc1,outcome,[1],inactive
same,Potency,[2],inactive
same,Potency,[3],inactive
same,Potency,[15],inactive
same,Potency,[4],inactive
same,Potency,[5],inactive
same,Potency,[6],inactive
same,Potency,[7],inactive
same,Potency,[9],inactive
same,Potency,[10],inactive
same,Potency,[11],inactive
same,Potency,[12],inactive
same,Potency,[13],inactive
same,Potency,[16],inactive
same,Potency,[14],inactive
C1CC(COCC2CO2)CCC1COCC1CO1 (stereo not drawn),Potency,[17],inactive
same,"activity change, positive = activation",[18],-24.4% (inactive)
same,Potency,[2],inactive
same,Potency,[3],inactive
same,Potency,[15],inactive
same,Potency,[4],inactive
same,Potency,[5],inactive
same,Potency,[6],inactive
same,Potency,[7],inactive
same,Potency,[9],inactive
same,Potency,[19],inactive
same,Potency,[10],inactive
same,Potency,[11],inactive
same,Potency,[12],inactive
same,Potency,[13],inactive
same,Potency,[16],inactive
same,Potency,[14],inactive
CCCCC(CC)COC(=O)c1ccc(O)cc1 (stereo not drawn),Potency,[17],89.4 µM (active) and 80 µM (active)
same,Potency,[2],inactive
same,Potency,[3],54.7 µM (active)
same,Potency,[4],inactive
same,Potency,[5],43.5 µM (active) and 21.9 µM (active)
same,Potency,[6],54.7 µM (active)
same,Potency,[7],inactive
same,Potency,[8],48.8 µM (active)
same,Potency,[9],43.5 µM (active) and 21.9 µM (active)
same,Potency,[19],inactive and 30.9 µM (active)
same,Potency,[10],inactive
same,Potency,[11],34.7 µM (active)
same,Potency,[12],34.7 µM (active)
same,Potency,[13],inactive
CCCCCCOc1ccc(O)cc1,Potency,[17],113 µM (active)
same,Potency,[20],inactive
same,"activity change, positive = activation",[18],0.107% (inactive)
same,Potency,[3],0.0692 µM (active)
same,Potency,[15],inactive
same,Potency,[4],inactive
same,Potency,[5],19.5 µM (active)
same,Potency,[6],0.0617 µM (active)
same,Potency,[8],0.0776 µM (active)
same,Potency,[13],inactive
same,Potency,[16],19.5 µM (active)
same,Potency,[14],inactive
C=CC(=O)OCCN(CC)CC,Potency,[17],inactive
same,Potency,[2],inactive
same,Potency,[3],inactive
same,Potency,[15],inactive
same,Potency,[4],inactive
same,Potency,[5],inactive
same,Potency,[6],inactive
same,Potency,[7],inactive
same,Potency,[9],inactive
same,Potency,[19],inactive
same,Potency,[10],inactive
same,Potency,[11],inactive
same,Potency,[12],inactive
same,Potency,[13],inactive
same,Potency,[16],inactive
same,Potency,[14],inactive
CC(=O)Nc1ccc(O)cc1,Potency,[17],inactive
same,Potency,[2],inactive
same,Potency,[3],inactive
same,Potency,[15],inactive
same,Potency,[4],inactive
same,Potency,[5],inactive
same,Potency,[6],inactive
same,Potency,[7],inactive
same,max response,[8],7.7% (inactive) and -11.8% (inactive) and 15.1% (inactive)
same,Potency,[9],inactive
same,Potency,[11],inactive
same,Potency,[12],inactive
same,Potency,[13],inactive
same,Potency,[16],inactive
same,Potency,[14],inactive
CCCCCCCCCCCCCC[n+]1ccccc1,Potency,[17],56.6 µM (active)
same,Potency,[20],1.37 µM (active)
same,"activity change, positive = activation",[18],-77.5% (inactive)
same,Potency,[2],19.5 µM (active)
same,Potency,[3],4.9 µM (active)
same,Potency,[4],9.77 µM (active)
same,Potency,[5],38.9 µM (active)
same,Potency,[6],27.5 µM (active)
same,Potency,[7],49 µM (active)
same,Potency,[8],1.74 µM (active)
same,Potency,[9],38.9 µM (active)
same,Potency,[11],15.5 µM (active)
same,Potency,[12],11 µM (active)
same,Potency,[13],inactive
same,Potency,[16],34.7 µM (active)
same,Potency,[14],inactive
O=C(Nc1ccc(Cl)c(Cl)c1)c1cc(Cl)cc(Cl)c1O,Potency,[17],10.1 µM (active)
same,Potency,[20],1.09 µM (active)
same,"activity change, positive = activation",[18],-15.1% (inactive)
same,Potency,[3],4.9 µM (active)
same,Potency,[15],inactive
same,Potency,[4],12.3 µM (active)
same,Potency,[5],49 µM (active)
same,Potency,[7],inactive
same,Potency,[8],4.9 µM (active)
same,Potency,[19],inactive
same,Potency,[11],9.77 µM (active)
same,Potency,[12],8.71 µM (active)
same,Potency,[13],inactive
same,Potency,[14],inactive
CCCCCCCCCCCCN(CCO)CCO,Potency,[17],100 µM (active)
same,Potency,[20],60.9 µM (active)
same,"activity change, positive = activation",[18],-79.7% (inactive)
same,Potency,[2],48.8 µM (active)
same,Potency,[3],43.5 µM (active)
same,Potency,[15],inactive
same,Potency,[5],54.7 µM (active)
same,Potency,[6],48.8 µM (active)
same,Potency,[8],38.7 µM (active)
same,Potency,[9],54.7 µM (active)
same,Potency,[19],43.5 µM (active)
same,Potency,[10],43.5 µM (active)
same,Potency,[11],24.4 µM (active)
same,Potency,[12],19.4 µM (active)
same,Potency,[16],54.7 µM (active)
same,Potency,[14],inactive
CCN(CC)c1ccc(N)cc1,Potency,[17],51.9 µM (active)
same,Potency,[20],2.5 µM (active)
same,Potency,[3],22.5 µM (active)
same,Potency,[15],inactive
same,Potency,[5],44.8 µM (active)
same,Potency,[6],22.5 µM (active)
same,Potency,[8],17.8 µM (active)
same,Potency,[9],inactive
same,Potency,[19],inactive
same,Potency,[12],50.3 µM (active)
same,Potency,[13],inactive
same,Potency,[14],inactive
O=C(O)CCn1c2c(c3ccccc31)C[C@H](NS(=O)(=O)c1ccc(F)cc1)CC2,Potency,[17],inactive
same,Potency,[2],inactive
same,Potency,[3],inactive
same,Potency,[15],inactive
same,Potency,[4],inactive
same,Potency,[5],inactive
same,Potency,[6],inactive
same,Potency,[7],inactive
same,max response,[8],8.69% (inactive)
same,Potency,[9],inactive
same,Potency,[19],inactive
same,Potency,[10],inactive
same,Potency,[11],inactive
same,Potency,[12],inactive
same,Potency,[13],inactive
same,Potency,[16],inactive
same,Potency,[14],inactive
